These results are taken from paper PMC8384837, “Expanding the binding specificity for RNA recognition by a PUF domain”.

What all share (assay): yeast three-hybrid, YBZ-1, SC-Leu-His + 0.5 mM 3-AT, 4 days
Holding throughout (settings): tags: N-Gal4 AD-HA kept; label: inside an RPR1-promoter hybrid RNA with tandem MS2 sites; ssRNA

Assay [1] concerns the target PUM1 PUF domain R2-RRC (Homo sapiens, UniProt Q14671 828-1176, N899R;Y900R;Q903C). Summed up:
(§1)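 A centromeric plasmid in strain YBZ-1 co-expressed Pumilio-1 PUF domain libraries, randomized at the three base-contacting residues of each repeat, with matching RNA elements; the strain carries a LexA–MS2 coat fusion and a HIS3 reporter. After four days on SC-Leu (input) or SC-Leu-His + 0.5 mM 3-AT (selection), the repeat regions were PCR-amplified and Illumina-sequenced. The interaction score is the log change in variant frequency from input to selection, using log2 and a pseudocount of 1 where absent.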

Assay [2] has as its target PUM1 PUF domain R3-RAG (Homo sapiens, UniProt Q14671 828-1176, C935R;R936A;Q939G). Summed up: as §1
The target of assay [3] is PUM1 PUF domain R3-QRS (Homo sapiens, UniProt Q14671 828-1176, C935Q;Q939S). The method in brief:
as §1

Assay [4] has as its target PUM1 PUF domain R3-TRP (Homo sapiens, UniProt Q14671 828-1176, C935T;Q939P). The method in brief: as §1
The target in assay [5] is PUM1 PUF domain R3-FWR (Homo sapiens, UniProt Q14671 828-1176, C935F;R936W;Q939R). Summed up: as §1
Assay [6] addresses PUM1 PUF domain R4-VFP (Homo sapiens, UniProt Q14671 828-1176, N971V;H972F;Q975P). The method in brief: as §1
Assay [7] addresses PUM1 PUF domain R4-WFG (Homo sapiens, UniProt Q14671 828-1176, N971W;H972F;Q975G). The method in brief: as §1
For assay [8], the target named is PUM1 PUF domain R4-PHQ (Homo sapiens, UniProt Q14671 828-1176, N971P). Summed up: as §1
Assay [9] has as its target PUM1 PUF domain R8-LFG (Homo sapiens, UniProt Q14671 828-1176, N1122L;Y1123F;Q1126G). The method in brief: as §1
Assay [10] concerns the target PUM1 PUF domain R5-VYF (Homo sapiens, UniProt Q14671 828-1176, C1007V;R1008Y;Q1011F). The method in brief:
as §1

The target in assay [11] is PUM1 PUF domain R4-GPN (Homo sapiens, UniProt Q14671 828-1176, N971G;H972P;Q975N). The method in brief: as §1
Assay [12] concerns the target PUM1 PUF domain R5-LHR (Homo sapiens, UniProt Q14671 828-1176, C1007L;R1008H;Q1011R). Summed up:
as §1

The target of assay [13] is PUM1 PUF domain R8-TRR (Homo sapiens, UniProt Q14671 828-1176, N1122T;Y1123R;Q1126R). The method in brief: as §1
The target in assay [14] is PUM1 PUF domain R3-GFD (Homo sapiens, UniProt Q14671 828-1176, C935G;R936F;Q939D). Summed up: as §1
Assay [15] addresses PUM1 PUF domain R5-KQC (Homo sapiens, UniProt Q14671 828-1176, C1007K;R1008Q;Q1011C). The method in brief: as §1

Sequence of PUM1 PUF domain R4-WFG (Q14671 828-1176 N971W/H972F/Q975G): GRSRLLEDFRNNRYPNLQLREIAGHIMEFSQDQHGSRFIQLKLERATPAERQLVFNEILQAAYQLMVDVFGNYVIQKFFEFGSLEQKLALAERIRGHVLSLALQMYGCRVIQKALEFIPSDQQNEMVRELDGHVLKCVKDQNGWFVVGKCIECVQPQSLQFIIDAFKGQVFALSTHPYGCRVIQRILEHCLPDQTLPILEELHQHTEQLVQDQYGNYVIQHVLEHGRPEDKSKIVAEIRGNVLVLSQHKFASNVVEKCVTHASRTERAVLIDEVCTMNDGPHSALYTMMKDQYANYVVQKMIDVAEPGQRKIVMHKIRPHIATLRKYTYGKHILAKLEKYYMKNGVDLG
Sequence of PUM1 PUF domain R3-QRS (Q14671 828-1176 C935Q/Q939S): as the sequence (Q14671 828-1176 N971W/H972F/Q975G) above, with C108Q, Q112S, W144N, F145H, G148Q counted along it
Sequence of PUM1 PUF domain R8-LFG (Q14671 828-1176 N1122L/Y1123F/Q1126G): as the sequence (Q14671 828-1176 N971W/H972F/Q975G) above, with W144N, F145H, G148Q, N295L, Y296F, Q299G counted along it
Sequence of PUM1 PUF domain R5-KQC (Q14671 828-1176 C1007K/R1008Q/Q1011C): as the sequence (Q14671 828-1176 N971W/H972F/Q975G) above, with W144N, F145H, G148Q, C180K, R181Q, Q184C counted along it
Sequence of PUM1 PUF domain R5-VYF (Q14671 828-1176 C1007V/R1008Y/Q1011F): as the sequence (Q14671 828-1176 N971W/H972F/Q975G) above, with W144N, F145H, G148Q, C180V, R181Y, Q184F counted along it
Sequence of PUM1 PUF domain R4-VFP (Q14671 828-1176 N971V/H972F/Q975P): as the sequence (Q14671 828-1176 N971W/H972F/Q975G) above, with W144V, G148P counted along it
Sequence of PUM1 PUF domain R2-RRC (Q14671 828-1176 N899R/Y900R/Q903C): as the sequence (Q14671 828-1176 N971W/H972F/Q975G) above, with N72R, Y73R, Q76C, W144N, F145H, G148Q counted along it
Sequence of PUM1 PUF domain R4-GPN (Q14671 828-1176 N971G/H972P/Q975N): as the sequence (Q14671 828-1176 N971W/H972F/Q975G) above, with W144G, F145P, G148N counted along it
Sequence of PUM1 PUF domain R3-RAG (Q14671 828-1176 C935R/R936A/Q939G): as the sequence (Q14671 828-1176 N971W/H972F/Q975G) above, with C108R, R109A, Q112G, W144N, F145H, G148Q counted along it

Take “GGCUAGAACUAGUGGAUCCCCCGGCGCCCGGCGGCUCGAGCCCGGGUAAGUGUAAAGAGUCUGCAUGCCGCCGGGCGCCAUGCCUGCAGGUCGACUCUAGAAAACAUG”: in assay [1], the binding signal is 2.42 log2 enrichment (interaction score).

“GGCUAGAACUAGUGGAUCCCCCGGCGCCCGGCGGCUCGAGCCCGGGUAAGUGUAAUUAGUCUGCAUGCCGCCGGGCGCCAUGCCUGCAGGUCGACUCUAGAAAACAUG”: the binding signal in assay [2] is 3.75 log2 enrichment (interaction score); in assay [3], 2.68 log2 enrichment (interaction score); in assay [4] it was 1.29 log2 enrichment (interaction score); in [5], 2.94 log2 enrichment (interaction score).

For the sequence “GGCUAGAACUAGUGGAUCCCCCGGCGCCCGGCGGCUCGAGCCCGGGUAAGUGUAUAUAGUCUGCAUGCCGCCGGGCGCCAUGCCUGCAGGUCGACUCUAGAAAACAUG”, the binding signal is 3.78 log2 enrichment (interaction score) in [6], 2.4 log2 enrichment (interaction score) in assay [7] and 7.3 log2 enrichment (interaction score) in [8].

As to “GGCUAGAACUAGUGGAUCCCCCGGCGCCCGGCGGCUCGAGCCCGGGUAAGUGUAAAUAGUCUGCAUGCCGCCGGGCGCCAUGCCUGCAGGUCGACUCUAGAAAACAUG”, the binding signal was 1.28 log2 enrichment (interaction score) in [9]; 2.44 log2 enrichment (interaction score) in assay [10]; 3.62 log2 enrichment (interaction score) in assay [11]; 1.81 log2 enrichment (interaction score) in assay [7]; 4.51 log2 enrichment (interaction score) in [4]; 3.11 log2 enrichment (interaction score) in assay [12]. In addition, the binding signal is 0.88 log2 enrichment (interaction score) in assay [5], 1.14 log2 enrichment (interaction score) in assay [13] and 5.65 log2 enrichment (interaction score) in assay [14].

For the sequence “GGCUAGAACUAGUGGAUCCCCCGGCGCCCGGCGGCUCGAGCCCGGGUAAGCGUAAAUAGUCUGCAUGCCGCCGGGCGCCAUGCCUGCAGGUCGACUCUAGAAAACAUG”, the binding signal in assay [9] was 2.38 log2 enrichment (interaction score); in assay [13], 2.73 log2 enrichment (interaction score).

With “GGCUAGAACUAGUGGAUCCCCCGGCGCCCGGCGGCUCGAGCCCGGGUAAGUGUCAAUAGUCUGCAUGCCGCCGGGCGCCAUGCCUGCAGGUCGACUCUAGAAAACAUG”, the binding signal in [15] was 3.25 log2 enrichment (interaction score).

Take “GGCUAGAACUAGUGGAUCCCCCGGCGCCCGGCGGCUCGAGCCCGGGUAAGUGUAAGUAGUCUGCAUGCCGCCGGGCGCCAUGCCUGCAGGUCGACUCUAGAAAACAUG”: in assay [3], the binding signal is 2.75 log2 enrichment (interaction score).
